In all, about 5,500 compounds went through this assay and about 2,000 (36%) were called active. Another 18% or so got no clear call; they are omitted. No stated cut-off is given here; in the data, active means normalized growth mostly below about 0.91 (no sharp cut-off); inconclusive means no clear call, values can overlap the other calls; inactive means mostly above about 0.92. The list shows a part of the results.
Experiment: chemical genetic growth profiling, strain panel (AID 1159580);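 further: tested at 20 µM; growth read once vehicle control cultures reached saturation at 30 °C; 1 = growth at the plate median or of vehicle wells; lower values mean less growth of the strain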
Conditions: growth OD

Measured: normalized growth

CN1CC(=O)N=C1N
inactive: S. cerevisiae deletion strains, locus YJR043C, strain POL32, hits give low values 1.01 | S. cerevisiae deletion strains, locus YJR066W, strain TOR1, hits give low values 0.902 | S. cerevisiae deletion strains, locus YJR075W, strain HOC1, hits give low values 1.01 | S. cerevisiae deletion strains, locus YKL009W, strain mrt4, hits give low values 1.05 | S. cerevisiae deletion strains, locus YKL068W, hits give low values 0.996 | S. cerevisiae deletion strains, locus YKL085W, strain MDH1 (second series), hits give low values 0.998 | S. cerevisiae deletion strains, locus YKL085W, strain MDH1, hits give low values 0.998 | S. cerevisiae deletion strains, locus YKL160W, strain elf1, hits give low values 1.01 | S. cerevisiae deletion strains, locus YKR001C, strain vps1, hits give low values 1.01 | S. cerevisiae deletion strains, locus YKR026C, strain gcn3, hits give low values 0.994 | S. cerevisiae deletion strains, locus YKR091W, strain srl3, hits give low values 1.02 | S. cerevisiae deletion strains, locus YLL001W, strain dnm1, hits give low values 1.01 | S. cerevisiae deletion strains, locus YLL026W, hits give low values 1.02 | S. cerevisiae deletion strains, locus YLL041C, strain sdh2, hits give low values 1.02 | S. cerevisiae deletion strains, locus YLR027C, strain aat2, hits give low values 1.03 | S. cerevisiae deletion strains, locus YLR039C, strain RIC1, hits give low values 1.04 | S. cerevisiae deletion strains, locus YLR058C, strain SHM2, hits give low values 1.01 | S. cerevisiae deletion strains, locus YLR102C, strain apc9, hits give low values 0.992 | S. cerevisiae deletion strains, locus YLR113W, strain HOG1, hits give low values 0.94 | S. cerevisiae deletion strains, locus YLR221C, strain rsa3, hits give low values 1.05 | S. cerevisiae deletion strains, locus YLR258W, strain gsy2, hits give low values 1.03 | S. cerevisiae deletion strains, locus YLR262C, strain YPT6 (second series), hits give low values 1.09 | S. cerevisiae deletion strains, locus YLR262C, strain YPT6, hits give low values 1.08 | S. cerevisiae deletion strains, locus YLR268W, strain sec22, hits give low values 0.977 | S. cerevisiae deletion strains, locus YLR320W, strain mms22, hits give low values 1.07 | S. cerevisiae deletion strains, locus YLR330W, strain CHS5, hits give low values 1.01 | S. cerevisiae deletion strains, locus YLR342W, strain FKS1 (second series), hits give low values 0.984 | S. cerevisiae deletion strains, locus YLR342W, strain FKS1, hits give low values 1.03 | S. cerevisiae deletion strains, locus YLR357W, strain rsc2, hits give low values 1.01 | S. cerevisiae deletion strains, locus YLR370C, strain arc18, hits give low values 1.02 | S. cerevisiae deletion strains, locus YLR371W, strain rom2, hits give low values 0.985 | S. cerevisiae deletion strains, locus YLR384C, strain iki3, hits give low values 1.01 | S. cerevisiae deletion strains, locus YLR418C, strain cdc73, hits give low values 0.98 | S. cerevisiae deletion strains, locus YML016C, strain PPZ1, hits give low values 1.01 | S. cerevisiae deletion strains, locus YML032C, strain rad52, hits give low values 0.987 | S. cerevisiae deletion strains, locus YML120C, strain ndi1, hits give low values 1.03 | S. cerevisiae deletion strains, locus YML124C, strain tub3, hits give low values 0.992 | S. cerevisiae deletion strains, locus YMR058W, strain fet3, hits give low values 1.04 | S. cerevisiae deletion strains, locus YMR078C, strain ctf18, hits give low values 1 | S. cerevisiae deletion strains, locus YMR125W, strain sto1, hits give low values 1.02 | S. cerevisiae deletion strains, locus YMR129W, hits give low values 1.01 | S. cerevisiae deletion strains, locus YMR205C, strain PFK2, hits give low values 1.08 | S. cerevisiae deletion strains, locus YMR223W, strain ubp8, hits give low values 0.992 | S. cerevisiae deletion strains, locus YMR231W, strain pep5, hits give low values 1.01 | S. cerevisiae deletion strains, locus YMR307W, strain GAS1, hits give low values 0.998 | S. cerevisiae deletion strains, locus YNL067W, strain RPL9B, hits give low values 1.01 | S. cerevisiae deletion strains, locus YNL071W, strain lat1, hits give low values 1.03 | S. cerevisiae deletion strains, locus YNL128W, strain TEP1, hits give low values 1.04 | S. cerevisiae deletion strains, locus YNL183C, strain NPR1, hits give low values 0.893 | S. cerevisiae deletion strains, locus YNL209W, strain ssb2, hits give low values 1.03 | S. cerevisiae deletion strains, locus YNL233W, strain BNI4, hits give low values 1.01 | S. cerevisiae deletion strains, locus YNL248C, strain rpa49, hits give low values 1.02 | S. cerevisiae deletion strains, locus YNL250W, strain rad50, hits give low values 0.996 | S. cerevisiae deletion strains, locus YNL271C, strain bni1, hits give low values 0.991 | S. cerevisiae deletion strains, locus YNL298W, strain CLA4, hits give low values 0.988 | S. cerevisiae deletion strains, locus YNL307C, strain MCK1, hits give low values 0.98 | S. cerevisiae deletion strains, locus YNL322C, strain KRE1 (second series), hits give low values 1.02 | S. cerevisiae deletion strains, locus YNL322C, strain KRE1, hits give low values 1.01 | S. cerevisiae deletion strains, locus YNR049C, strain mso1, hits give low values 1.01 | S. cerevisiae deletion strains, locus YNR052C, strain pop2, hits give low values 0.991 | S. cerevisiae deletion strains, locus YOL012C, strain htz1 2.03 | S. cerevisiae deletion strains, locus YOL147C, strain pex11, hits give low values 0.99 | S. cerevisiae deletion strains, locus YOR001W, strain rrp6, hits give low values 1.02 | S. cerevisiae deletion strains, locus YOR061W, strain CKA2, hits give low values 1.01 | S. cerevisiae deletion strains, locus YOR069W, strain VPS5, hits give low values 1.01 | S. cerevisiae deletion strains, locus YOR070C, strain gyp1, hits give low values 1.03 | S. cerevisiae deletion strains, locus YOR080W, strain dia2, hits give low values 1.02 | S. cerevisiae deletion strains, locus YOR083W, strain WHI5, hits give low values 1.01 | S. cerevisiae deletion strains, locus YOR106W, strain vam3, hits give low values 1.02 | S. cerevisiae deletion strains, locus YOR136W, strain idh2, hits give low values 0.996 | S. cerevisiae deletion strains, locus YOR144C, strain elg1, hits give low values 0.997 | S. cerevisiae deletion strains, locus YOR184W, strain ser1, hits give low values 1.03 | S. cerevisiae deletion strains, locus YOR231W, strain MKK1, hits give low values 0.964 | S. cerevisiae deletion strains, locus YOR265W, strain rbl2, hits give low values 1.01 | S. cerevisiae deletion strains, locus YOR270C, strain vph1, hits give low values 1.11 | S. cerevisiae deletion strains, locus YOR290C, strain snf2, hits give low values 1.02 | S. cerevisiae deletion strains, locus YOR316C, strain cot1, hits give low values 0.993 | S. cerevisiae deletion strains, locus YPL051W, strain arl3, hits give low values 1.02 | S. cerevisiae deletion strains, locus YPL055C, strain LGE1, hits give low values 1.03 | S. cerevisiae deletion strains, locus YPL078C, strain atp4, hits give low values 1.02 | S. cerevisiae deletion strains, locus YPL106C, strain sse1, hits give low values 1.02 | S. cerevisiae deletion strains, locus YPL240C, strain hsp82, hits give low values 1.02 | S. cerevisiae deletion strains, locus YPL256C, strain CLN2, hits give low values 0.946 | S. cerevisiae deletion strains, locus YPR119W, strain clb2, hits give low values 0.991 | S. cerevisiae deletion strains, locus YPR141C, strain kar3, hits give low values 0.989 | S. cerevisiae deletion strains, locus YPR163C, strain tif3, hits give low values 0.982 | S. cerevisiae deletion strains, locus YPR167C, strain met16, hits give low values 0.979 | S. cerevisiae deletion strains, strain wtn01, hits give low values 0.974 | S. cerevisiae strains, strain wild type, hits give low values 1.01

Reference: PubChem BioAssay AID1159580 (chemical genetic matrix, 2015)
